{
  "source": "PubChem BioAssay AID2284174",
  "about": "(EPA ToxCast)",
  "note": "Records with an inconclusive call do not appear. Activity calls are given as the source filed them. How the source made its calls: active means hit-call score of the fitted dose curve at least 0.9, where 1 is the maximum; inconclusive means response in the unintended direction; inactive means score below 0.9.",
  "data": [
    {"biological_target": "rat SKCa (Non-Selective), Kcnn1 (gene 54261) (UniProt P70606)", "sequence (P70606 whole entry, looked up)": "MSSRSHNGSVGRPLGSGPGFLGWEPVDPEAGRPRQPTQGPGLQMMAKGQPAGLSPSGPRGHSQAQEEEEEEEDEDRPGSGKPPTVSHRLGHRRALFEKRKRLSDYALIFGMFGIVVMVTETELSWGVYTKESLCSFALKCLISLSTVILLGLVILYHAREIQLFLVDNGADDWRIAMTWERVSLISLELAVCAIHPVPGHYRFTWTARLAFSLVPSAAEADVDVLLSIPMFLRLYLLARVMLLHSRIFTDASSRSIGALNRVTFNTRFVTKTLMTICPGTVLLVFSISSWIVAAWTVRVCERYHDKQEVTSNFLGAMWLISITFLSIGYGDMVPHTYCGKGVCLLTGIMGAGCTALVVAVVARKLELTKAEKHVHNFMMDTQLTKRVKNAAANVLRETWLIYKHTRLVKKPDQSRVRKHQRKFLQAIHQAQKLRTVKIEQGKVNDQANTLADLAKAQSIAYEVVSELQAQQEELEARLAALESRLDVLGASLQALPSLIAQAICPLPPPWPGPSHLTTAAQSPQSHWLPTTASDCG", "experiment": "ERF_FR_IC_rKCNN1: Eurofins (ERF) Potassium Ion Channel [125I] Apamin Binding LeadHunter Assay for rat SKCa (Non-Selective)", "protocol": "ERF_FR_IC_rKCNN1 is a biochemical, single-readout assay that uses extracted gene-proteins in a cell-free assay. Measurements were taken 1 hour after chemical dosing in a 96-well plate. See SKCa (Non-Selective) Rat Potassium Ion Channel [125I] Apamin Binding Assay, Cerep.ERF_FR_IC_rKCNN1 is an assay component calculated from the ERF_FR_IC_rKCNN1 assay. It is designed to measure radioligand binding using a type of binding reporter as detected by scintillation counting with radiometry technology.Data from the assay component ERF_FR_IC_rKCNN1 was analyzed at the assay endpoint, ERF_FR_IC_rKCNN1, in the positive analysis fitting direction relative to DMSO as the negative control and baseline of activity. Using a type of binding reporter, loss-of-signal activity can be used to understand changes in binding as they relate to gene Kcnn1. To generalize the intended target to other relatable targets, this assay endpoint is annotated to the ion channel intended target family, where the subfamily is voltage gated (Potassium).\nThis assay measures binding of [125I]apamin to small conductance calcium-activated potassium channel sites [SKCa]. […] Membranes are filtered and washed 3 times and the filters are counted to determine [125I]apamin specifically bound. […]", "values": [
      {"smiles": "CCCCC[C@H](O)CC(=O)CCc1ccc(O)c(OC)c1", "outcome": "inactive"}
    ]}
  ]
}
